Measured values as given in the supplement of paper PMC9694430.

Key:
Test in all cases: thermal shift delta Tm vs DMSO control; higher = stronger stabilization (binding)
Settings in all cases: 12.5 µM; protein concentration 2 µM
LOC_OS02G45750-cb003 = system: LOC_OS02G45750-cb003
In short: (§1)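 Rice kinase domain constructs were expressed in E. coli, purified, and tested by differential scanning fluorimetry with compound added in DMSO. Each well of a 96-well plate held 19.5 μl of 2 μM kinase in 100 mM potassium phosphate pH 7.5, 150 mM NaCl, 10% glycerol and 5 × SYPRO Orange, and fluorescence was read from 25°C to 95°C at 0.05°C/s. The melting temperature shift is the mean of triplicates, taken against protein with DMSO alone after Boltzmann fitting.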

LOC_OS02G54510-cb004 = system: LOC_OS02G54510-cb004
In short: as §1

LOC_OS03G04050-cb001 = system: LOC_OS03G04050-cb001
In short: as §1

LOC_OS03G12390-cb001 = system: LOC_OS03G12390-cb001
In short: as §1

LOC_OS03G27990-cb004 = system: LOC_OS03G27990-cb004
In short: as §1

LOC_OS03G50450-cb001 = system: LOC_OS03G50450-cb001
In short: as §1

LOC_OS03G50810-cb003 = system: LOC_OS03G50810-cb003
In short: as §1

LOC_OS04G35114-cb001 = system: LOC_OS04G35114-cb001
In short: as §1

LOC_OS04G38480-cb003 = system: T1, LOC_OS04G38480-cb003
T1 sequence (whole entry): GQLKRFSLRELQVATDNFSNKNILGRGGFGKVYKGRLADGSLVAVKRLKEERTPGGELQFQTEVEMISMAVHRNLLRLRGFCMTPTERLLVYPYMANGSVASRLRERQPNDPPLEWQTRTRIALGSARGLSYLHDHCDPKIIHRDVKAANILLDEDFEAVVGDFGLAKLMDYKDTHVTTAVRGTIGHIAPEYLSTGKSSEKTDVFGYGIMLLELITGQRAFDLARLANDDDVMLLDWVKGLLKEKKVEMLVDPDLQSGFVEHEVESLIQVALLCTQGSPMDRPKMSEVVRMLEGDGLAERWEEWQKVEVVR
In short: as §1

LOC_OS04G41100-cb001 = system: T2, LOC_OS04G41100-cb001
T2 sequence (whole entry): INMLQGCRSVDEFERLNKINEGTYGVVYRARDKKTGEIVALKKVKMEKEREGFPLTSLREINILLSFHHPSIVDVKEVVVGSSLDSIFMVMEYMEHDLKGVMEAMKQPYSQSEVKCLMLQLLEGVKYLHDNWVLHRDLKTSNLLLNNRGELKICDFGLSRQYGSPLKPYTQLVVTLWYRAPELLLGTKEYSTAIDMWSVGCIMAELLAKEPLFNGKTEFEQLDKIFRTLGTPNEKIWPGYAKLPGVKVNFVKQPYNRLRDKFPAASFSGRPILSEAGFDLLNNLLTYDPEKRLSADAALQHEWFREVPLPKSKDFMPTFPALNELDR
In short: as §1

LOC_OS04G57630-cb004 = system: LOC_OS04G57630-cb004
In short: as §1

LOC_OS05G07850-cb002 = system: LOC_OS05G07850-cb002
In short: as §1

LOC_OS05G16824-cb004 = system: LOC_OS05G16824-cb004
In short: as §1

LOC_OS05G28520-cb001 = system: LOC_OS05G28520-cb001
In short: as §1

LOC_OS05G30820-cb001 = system: LOC_OS05G30820-cb001
In short: as §1

LOC_OS05G43570-cb004 = system: LOC_OS05G43570-cb004
In short: as §1

LOC_OS06G16330-cb003 = system: LOC_OS06G16330-cb003
In short: as §1

LOC_OS06G22820-cb001 = system: T3, LOC_OS06G22820-cb001
T3 sequence (whole entry): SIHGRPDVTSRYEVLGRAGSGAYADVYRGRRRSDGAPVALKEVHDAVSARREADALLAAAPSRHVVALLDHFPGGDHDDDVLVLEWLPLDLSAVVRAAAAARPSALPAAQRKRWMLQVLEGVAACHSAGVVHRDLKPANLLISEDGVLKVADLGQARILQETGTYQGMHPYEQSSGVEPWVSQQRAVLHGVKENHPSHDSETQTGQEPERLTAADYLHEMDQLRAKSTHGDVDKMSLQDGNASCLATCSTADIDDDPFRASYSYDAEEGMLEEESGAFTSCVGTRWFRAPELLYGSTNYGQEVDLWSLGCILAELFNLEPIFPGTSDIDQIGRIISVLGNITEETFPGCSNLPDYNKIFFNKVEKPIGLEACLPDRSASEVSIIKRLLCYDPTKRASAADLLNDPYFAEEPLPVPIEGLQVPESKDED
In short: as §1

LOC_OS07G06570-cb004 = system: LOC_OS07G06570-cb004
In short: as §1

LOC_OS07G07230-cb001 = system: LOC_OS07G07230-cb001
In short: as §1

Chain of LOC_OS06G16330-cb003 (as listed by the source): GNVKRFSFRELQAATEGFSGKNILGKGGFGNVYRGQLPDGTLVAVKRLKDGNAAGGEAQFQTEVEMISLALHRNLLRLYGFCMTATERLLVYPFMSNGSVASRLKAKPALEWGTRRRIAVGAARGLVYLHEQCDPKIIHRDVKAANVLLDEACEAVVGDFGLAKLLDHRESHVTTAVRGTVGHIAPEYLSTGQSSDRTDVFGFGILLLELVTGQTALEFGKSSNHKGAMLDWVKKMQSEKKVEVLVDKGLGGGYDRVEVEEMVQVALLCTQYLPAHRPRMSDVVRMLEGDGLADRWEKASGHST

SMILES | thermal shift delta Tm (LOC_OS02G45750-cb003) [°C] | thermal shift delta Tm (LOC_OS02G54510-cb004) [°C] | thermal shift delta Tm (LOC_OS03G04050-cb001) [°C] | thermal shift delta Tm (LOC_OS03G12390-cb001) [°C] | thermal shift delta Tm (LOC_OS03G27990-cb004) [°C] | thermal shift delta Tm (LOC_OS03G50450-cb001) [°C] | thermal shift delta Tm (LOC_OS03G50810-cb003) [°C] | thermal shift delta Tm (LOC_OS04G35114-cb001) [°C] | thermal shift delta Tm (LOC_OS04G38480-cb003) [°C] | thermal shift delta Tm (LOC_OS04G41100-cb001) [°C] | thermal shift delta Tm (LOC_OS04G57630-cb004) [°C] | thermal shift delta Tm (LOC_OS05G07850-cb002) [°C] | thermal shift delta Tm (LOC_OS05G16824-cb004) [°C] | thermal shift delta Tm (LOC_OS05G28520-cb001) [°C] | thermal shift delta Tm (LOC_OS05G30820-cb001) [°C] | thermal shift delta Tm (LOC_OS05G43570-cb004) [°C] | thermal shift delta Tm (LOC_OS06G16330-cb003) [°C] | thermal shift delta Tm (LOC_OS06G22820-cb001) [°C] | thermal shift delta Tm (LOC_OS07G06570-cb004) [°C] | thermal shift delta Tm (LOC_OS07G07230-cb001) [°C]
C=CC(=O)Nc1cccc(Nc2nc(Nc3ccc(Oc4ccnc(C(=O)NC)c4)cc3)ncc2F)c1 | 0.72 | 1.23 | 0.77 | 2.55 | 0.98 | 1.34 | 2.61 | 2.69 | 3.42 | 0.73 | 1.31 | 11 | 6.27 | 0.89 | 0.57 | 0.22 | 6.48 | 0.38 | 0.89 | 1.49
CC(C)CC(=O)Nc1n[nH]c2c1CN(C(=O)C1CCN(C)CC1)C2(C)C | 0.62 | 0.36 | 0.36 | 0.64 | 0.15 | 0.29 | 1.12 | 0.47 | 0.59 | 3.27 | 0.48 | 0.58 | 0.18 | 0.19 | 0.53 | 0.86 | -0.05 | 3.38 | 0.44 | 0.05
CCN(CC)CCNC(=O)c1c(C)[nH]c(/C=C2\C(=O)Nc3ccc(F)cc32)c1C [Sunitinib] | 0 | 0.62 | 0.04 | 7.93 | 7.62 | 3.43 | 7.56 | 11 | 3.55 | 0.46 | 4.01 | 8.4 | 12.1 | 2.16 | 0.86 | 0.55 | 8.31 | 0.22 | 0.72 | 0.24
CC[C@@H]1C(=O)N(C)c2cnc(Nc3ccc(C(=O)N[C@H]4CC[C@H](N5CCN(CC6CC6)CC5)CC4)cc3OC)nc2N1C(C)C [Volasertib (BI 6727)] | 1.95 | 0.58 | 0.68 | 0.73 | 0.69 | 1.23 | 0.54 | 1 | 0.84 | 0.24 | 0.28 | 1.33 | 2.5 | -0.32 | 0.58 | 0.4 | 0.46 | 0.34 | 0.62 | -0.12
Cc1c(NC(=O)OC[C@@H]2COCCN2)cn2ncnc(Nc3ccc4c(cnn4Cc4cccc(F)c4)c3)c12 | 0.67 | 0.27 | 0.42 | 0.69 | 0.14 | 0.45 | 0.15 | 1.04 | 1.85 | 0.82 | 0.21 | 0.64 | 0.54 | 0.43 | 0.46 | 0.75 | -0.49 | 0.8 | 0.91 | 0.29
Nc1nc2cc(-c3ccc4ncc(C(=O)N5CCOCC5)n4c3)ccc2o1 [Serabelisib (INK-1117,MLN-1117,TAK-117)] | 1.65 | 0.12 | 0.57 | 0.22 | 0.37 | 0.93 | 0.42 | 1.85 | 0.6 | 0.51 | 0.92 | 2.64 | 6.24 | 0.55 | 0.04 | 0.35 | 0.24 | 0.5 | 1.85 | 0.61
